Here are results for 40 compounds from PubChem BioAssay (NCI).

The panel holds about 83,000 compounds, 20% with a hit somewhere; the sample as a whole holds those more often.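 How to read the values: 0–100, growth inhibition (40 = 60% inhibited); 0, no net growth; -100 to 0, cell death (-40 = 40% of starting cells died; -100 = all dead).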 Unmarked numbers belong to inactive results. The source made the active and inactive calls.

This test concerns NCI-H460 lung. Nature of the test: NCI-60 one-dose screen, 48 h (100 = growth as untreated, 0 = no growth, -100 = all killed). The note with it: 10 µM unless noted. The protocol:
Growth inhibition of the NCI-H460 human Non-Small Cell Lung tumor cell line is measured as a screen for anti-cancer activity. Cells are grown in 96 well plates and exposed to the test compound for 48 hours. Compounds are tested at a single concentration, which is 10^-5 M for most compounds. The reported endpoint is percent growth (GI% or GIPRCNT), where numbers from 0 - 100% represent growth inhibition, and numbers from -100% - 0 represent cell death. For example, a value of 40 represents 60% growth inhibition. A value of 0 means no net growth occurred over the course of the experiment. A value of -40 indicates 40% of cells at the beginning of the experiment died by the end of the experiment. A value of -100 means all cells are dead at the end of the experiment.
NCI-60 Human Tumor Cell Lines Screen was performed using the standard one-dose NCI protocol, which is described in more detail at https://dtp.cancer.gov/discovery_development/nci-60/default.htm.
Compounds with GIPRCNT values below 10 were considered active. Activity score was based on GIPRCNT using the following formula: […]
Score is 0 for GIPRCNT values of 100 or above, 50 for GIPRCNT values of 0, and 100 for GIPRCNT values of -100.
In the case of `COc1ccc(/C=C2\CCCC3=C2N=C2SC=NN2C3c2ccc(OC)c(OC)c2)cc1OC` (stereo not given), the growth was 44%.
Turning to `COC(=O)[C@H](Cc1cn(C)cn1)NC(=O)[C@@H](NC(=O)Nc1cc(C(F)(F)F)cc(C(F)(F)F)c1)C(C)(C)C`, the growth was -56.3% [100 µM] (active).
For `CC(C)OC(=O)[C@H](C)N[P@@](=O)(OC[C@@]1(C)O[C@@H](n2cc(F)c(N)nc2=O)C[C@@H]1O[P@](=O)(N[C@@H](C)C(=O)OC(C)C)Oc1ccccc1)Oc1ccccc1`, the growth was 28.7%.
Take `CC1Cc2cc(F)ccc2-n2cccc21` (stereo not given): the growth was 98.7%.
Regarding `O=C(N/N=C/c1coc2ccccc2c1=O)c1cc2oc(-c3ccccc3)cc2[nH]1`, the growth was 105%.
Turning to `CC1=NN(c2cccc(Cl)c2)C(=O)/C1=C\c1cn(-c2nc(N3CCOCC3)nc(N3CCOCC3)n2)c2ccccc12`, the growth was 112%.
As to `CCCOC(=O)c1c(C)n(C)c2scc[n+]12`, the growth is 110%.
For `COc1cc(N)c2nccc(C)c2c1OC`, the growth is 112%.
As to `CN(CCC#N)c1ccc(/C=C(\C#N)c2cccc(C(F)(F)F)c2)cc1`, the growth was 74%.
With `CC(=O)N1CCN(CCNC(=O)n2cc(-c3ccncc3)c(-c3cc(O)cc(Cl)c3)n2)CC1`, the growth is 89%.
Take `CCN(CC)CCCNc1c2ccc(Cl)cc2nc2ccc(OC)cc12`: the growth was 1.68% (active).
`O=C(/C=C\c1ccccc1Cl)c1ccccc1`: the growth was 95.4%.
In the case of `Cc1ccc(OCCn2ccc(=O)n(CCOc3ccc(Cl)cc3C(=O)c3cc(C)cc(C)c3)c2=O)cc1`, the growth was 37.2%.
Regarding `COc1ccccc1Cn1cc2c(c1)-c1oncc1CC2`, the growth was 4.04% (active).
For the compound `CCOC(=O)NC1=NCC(C)(C)S1`, the growth was 101%.
The figure for `O=C(/C=C/c1ccc(Cl)cc1)c1ccc(Cl)cc1` is 104%.
Consider `COc1ccc(-c2nc(SCC(C)C)nc(Nc3ccccc3)c2C#N)cc1`, for which the growth was 18.7%.
Turning to `CC(=O)Nc1ccc(CC#N)cc1Br`, the growth was 101%.
Turning to `C/C(=C\c1ccc2ccccc2c1)[N+](=O)[O-]`, the growth was 98.8%.
Turning to `O=C(/C=C/c1ccc(Br)cc1)c1ccccc1`, the growth was 101%.
Turning to `Cc1c(C(N)=O)sc2c1c(=O)n(Cc1ccccc1)c1nnc(S(C)(=O)=O)n21`, the growth is 91.3%.
The value for `C/C=C/C/C=C/[C@H](C)C[C@H](O)[C@@H]1C[C@@H]2O[C@H]2/C=C/[C@@H]2OC(C)(C)O[C@H]2/C=C/C[C@H](C)CC(=O)O1` was 17.4%; that for `O=C(CCC(=O)N(CCO)CCO)N(CCO)CCO` was 116%.
On to `CC(=O)OC1CC2C3CCC4C[C@@H](NC(=O)C=C(C)C)CC[C@]4(C)C3CC[C@]2(C)[C@H]1C(C)N(C)C` (stereo not given in full), for which the growth is -39.9% (active).
The value for `CCn1cnc(C[C@H](NC(=O)[C@@H](NC(=O)Nc2cc(C(F)(F)F)cc(C(F)(F)F)c2)C(C)(C)C)C(=O)OC)c1` was -57.2% [100 µM] (active).
In the case of `CC(=N\N=C(N)N)/C(=N/N=C(N)N)c1ccccc1`, the growth is 93.3%.
`Clc1ccc(N/N=C(/c2ccccc2)c2ccccn2)nc1`: the growth is 28.8%.
Consider `COc1ccc2c(c1)cn1c3ccc(O)cc3[nH]c(=O)c21`, for which the growth was -52.4% (active).
On to `COC(=O)[C@H](Cc1cn(C)cn1)NC(=O)[C@H](CC(=O)OCc1ccccc1)NC(=O)Nc1cc(C(F)(F)F)cc(C(F)(F)F)c1`, for which the growth is -62.8% [100 µM] (active).
The value for `Br/C(=N\Nc1nn[nH]n1)c1ccccc1` was 105%; that for `C=CN(C)S(C)(=O)=O` was 17.8%; that for `CC(C)(C)c1ccc([I+]c2ccc(C(C)(C)C)cc2)cc1` was 4.98% (active).
`Clc1ccc(N/N=C/c2ccccn2)nc1`: the growth is 3.11% (active).
As to `C/C=C/C/C=C/[C@H](C)C[C@H](O)[C@@H]1C[C@@H]2O[C@H]2/C=C/[C@H](O)[C@@H](O)/C=C/C[C@H](C)CC(=O)O1`, the growth is 62.8%.
The value for `C#CCCCCCCC[C@@H]1OC(=O)[C@H]([C@@H](C)CC)NC(=O)[C@H]([C@@H](C)CC)NC(=O)CC(=O)[C@@H]1C` was 103%; that for `Nc1nc(-c2cccc(Br)c2)cc(-c2cc3ccccc3oc2=O)n1` was 103%; that for `CCCCCCCCCCCCCCCCNC(=O)Nc1ccc(C)c(NC(=O)NCCCCCCCCCCCCCCCC)c1` was 103%.
Regarding `CCOC(=O)/C(C#N)=C(/CC)OCC`, the growth is 110%.
With `CCC(C)C1NC(=O)C(CC(C)C)NC(=O)C(C)NC(=O)C(C(C)C)NC(=O)C(CCCCN)NC(=O)C(CC(C)C)NC(=O)C(C(C)C)NC(=O)[C@H](C)NC(=O)C(C(C)CC)NC(=O)C(CCCN=C(N)N)NC(=O)C(CCCCN)NC(=O)C(CCCN=C(N)N)NC(=O)C(CCCCN)NC(=O)C([C@H](C)CC)NC(=O)C(CCCCN)NC1=O` (stereo not given in full), the growth was 4.91% (active).
As to `COc1ccc(C2CC(=O)c3c(O)cc(OC4OC(COC5OC(C)C(O)C(O)C5O)C(O)C(O)C4O)cc3O2)cc1O` (stereo not given), the growth was 110%.
